Measured values taken from the antibiotic and cytotoxicity screens of Wong et al. (2023).
About 1,500 (3.8%) of roughly 39,000 compounds were called active. The sample as a whole holds a higher share of actives than the screen did.

Each compound was assayed on HSkMC (human skeletal muscle cells) (assay: cytotoxicity call (relative viability < 0.9)). Details: 10 µM.

Row | SMILES | cytotoxicity call
1 | COc1ccc([Si](C)(C)[C@@H]2[C@@H](CCn3cc(CCO)nn3)O[C@]3(C(=O)N(Cc4cccc(N5C(=O)c6cccc7cccc5c67)c4)c4ccccc43)[C@H]2C)cc1 | active
2 | C[C@@H]1CN([C@@H](C)CO)C(=O)c2cc(NS(=O)(=O)c3ccccc3)ccc2O[C@H]1CN(C)Cc1ccc(-c2ccccc2)cc1 | inactive
3 | Cc1nn(C)cc1NC(=O)C[C@@H]1CC[C@H]2[C@H](COc3ccc(NC(=O)C4CCOCC4)cc3C(=O)N2C)O1 | inactive
4 | C[C@H]1CCCCO[C@H](CN(C)C(=O)C2CCCCC2)[C@@H](C)CN([C@@H](C)CO)C(=O)c2cc(NC(=O)Nc3ccc(C(F)(F)F)cc3)ccc2O1 | active
5 | O=C(C[C@H]1C=C[C@@H](NC(=O)c2cccc(F)c2)[C@H](CO)O1)NCCN1CCCC1 | inactive
6 | C=CC(=O)N[C@@H]1c2ccccc2C[C@@H]1O | inactive
7 | COc1ccc(S(=O)(=O)Nc2ccc3c(c2)C(=O)N([C@H](C)CO)C[C@H](C)[C@H](CN(C)S(C)(=O)=O)OCCCC[C@H](C)O3)cc1 | inactive
8 | C[C@H](CO)N1C[C@H](C)[C@H](CN(C)Cc2ccc(C(F)(F)F)cc2)Oc2ccc(NC(=O)Cn3cnnn3)cc2CC1=O | inactive
9 | C[C@H](CO)N1C[C@H](C)[C@@H](CN(C)Cc2ccccc2)OCCCC[C@H](C)Oc2ccc(NC(=O)c3ccncc3)cc2C1=O | inactive
10 | Cc1noc(C)c1S(=O)(=O)N(C)C[C@H]1Oc2ccc(NC(=O)Cc3ccccc3)cc2CC(=O)N([C@H](C)CO)C[C@H]1C | inactive
11 | COc1ccc(CN(C)C[C@@H]2OCCCC[C@@H](C)Oc3ccc(NS(=O)(=O)c4ccc(OC)cc4)cc3C(=O)N([C@H](C)CO)C[C@@H]2C)cc1 | inactive
12 | C[C@@H]1CN([C@@H](C)CO)C(=O)c2cc(NC(=O)Nc3cccc4ccccc34)ccc2O[C@H]1CN(C)C(=O)Nc1cccc2ccccc12 | inactive
13 | COc1ccc(NC(=O)Nc2ccc3c(c2)C(=O)N([C@@H](C)CO)C[C@H](C)[C@@H](CN(C)Cc2ccc(C(F)(F)F)cc2)OCCCC[C@H](C)O3)cc1 | inactive
14 | C[C@H](CO)N1C[C@H](C)[C@H](CN(C)S(C)(=O)=O)OCCCC[C@H](C)Oc2ccc(NC(=O)CCCN(C)C)cc2C1=O | inactive
15 | C[C@H](CO)N1C[C@H](C)[C@@H](CN(C)C(=O)Cc2ccccn2)Oc2cc(C#Cc3ccccc3)ccc2S1(=O)=O | inactive
16 | C[C@H]1CCCCO[C@H](CN(C)C(=O)Nc2ccc(F)cc2)[C@@H](C)CN([C@@H](C)CO)C(=O)c2cc(NC(=O)Nc3ccc(F)cc3)ccc2O1 | inactive
17 | C[C@]12C[C@]3(O)O[C@@H](O1)[C@]1(COC(=O)c4ccccc4)[C@H]3C[C@@]12O[C@@H]1O[C@H](CO)[C@@H](O)[C@H](O)[C@H]1O | inactive
18 | C[C@H](CO)N1C[C@H](C)[C@@H](CN(C)C(=O)Nc2cccc3ccccc23)OCCCC[C@H](C)Oc2ccc(NS(=O)(=O)c3cn(C)cn3)cc2C1=O | inactive
19 | C=c1cc(C)ccc1=C1NN=C(NC(C)=O)O1 | inactive
20 | Cc1ccc2c(=O)c3ccccc3n(CCCN)c2c1C | inactive
21 | COc1ccc(NC(=O)Nc2ccc3c(c2)C(=O)N([C@H](C)CO)C[C@@H](C)[C@@H](CN(C)C(=O)Nc2cccc4ccccc24)O3)cc1 | active
22 | Cc1ccc(S(=O)(=O)Nc2ccc3c(c2)C(=O)N([C@H](C)CO)C[C@@H](C)[C@H](CN(C)Cc2ccc(Cl)c(Cl)c2)OCCCC[C@H](C)O3)cc1 | inactive
23 | O=C(N[C@H](c1ccc(F)cc1)c1ccc2ccccc2n1)C1CCN(Cc2cccc(C(F)(F)F)c2)CC1 | active
24 | C[C@H]1CN([C@@H](C)CO)C(=O)c2cccc(NC(=O)Nc3ccccc3)c2O[C@H]1CN(C)C(=O)Nc1cccc2ccccc12 | inactive

Row | SMILES | cytotoxicity call
25 | CC(=O)N1Cc2cc(C(=O)NCC(F)(F)F)nc(-c3cccc(-c4cc5ccccc5o4)c3)c2[C@H]1CCO | inactive
26 | O=C1CN(S(=O)(=O)Cc2ccccc2)C[C@@H]2[C@H](c3ccc(C#Cc4cccc(F)c4)cc3)[C@@H](CO)N12 | inactive
27 | C[C@H](CO)N1C[C@H](C)[C@H](CN(C)C(=O)Nc2ccc(C(F)(F)F)cc2)OCCCC[C@H](C)Oc2ccc(NC(=O)NC3CCCCC3)cc2C1=O | inactive
28 | COCC(=O)N1CC[C@]2(CC1)CN([C@@H](CO)c1c2c2ccc(cc2n1C)OC)C(=O)CN1CCOCC1 | inactive
29 | C[C@H]1CN([C@@H](C)CO)S(=O)(=O)c2ccc(C#Cc3ccccc3F)cc2O[C@H]1CN(C)C(=O)c1ccc2c(c1)OCO2 | inactive
30 | Cc1noc(C)c1NC(=O)Nc1cccc2c1O[C@@H](CN(C)Cc1ccc(Oc3ccccc3)cc1)[C@@H](C)CN([C@H](C)CO)C2=O | inactive
31 | C[C@H](NC(=O)c1c(N)nn2cccnc12)c1cc2cccc(C#Cc3cnn(C)c3)c2c(=O)n1-c1ccccc1 | active
32 | C=CCNC(=O)CSc1nc(=O)cc(N)[nH]1 | inactive
33 | C[C@@H]1CN([C@@H](C)CO)C(=O)c2c(c3ccccc3n2C)-c2ccccc2CO[C@H]1CN(C)Cc1ccccc1C(F)(F)F | active
34 | COc1ccc(S(=O)(=O)Nc2ccc3c(c2)CC(=O)N([C@@H](C)CO)C[C@@H](C)[C@H](CN(C)Cc2ccc(Oc4ccccc4)cc2)O3)cc1 | inactive
35 | C[C@@H]1CN([C@H](C)CO)C(=O)c2cc(NC(=O)Nc3ccccc3)ccc2O[C@H]1CN(C)Cc1ccc(Oc2ccccc2)cc1 | inactive
36 | COc1ccc(S(=O)(=O)Nc2ccc3c(c2)CC(=O)N([C@@H](C)CO)C[C@H](C)[C@H](CN(C)Cc2ccc(Cl)c(Cl)c2)O3)cc1 | active
37 | COc1ccc2c3c([nH]c2c1)[C@H](CO)N(CC1CCCC1)C[C@]13CCN(CC1)C(=O)Nc1cccc(c1)F | inactive
38 | C[C@@H]1CN([C@@H](C)CO)S(=O)(=O)c2ccc(-c3cccnc3)cc2O[C@H]1CN(C)CC1CCOCC1 | inactive
39 | C[C@@H]1CN([C@H](C)CO)C(=O)Cc2cc(NC(=O)Cc3cn(C)c4ccccc34)ccc2O[C@H]1CN(C)C(=O)Nc1ccc(C(F)(F)F)cc1 | inactive
40 | C[C@@H]1CN([C@H](C)CO)S(=O)(=O)c2ccc(-c3ccccc3F)cc2O[C@H]1CN(C)Cc1cncnc1 | inactive
41 | C[C@@H]1CN([C@H](C)CO)C(=O)c2cc(NC(=O)NC3CCCCC3)ccc2O[C@@H]1CN(C)Cc1ccc(Oc2ccccc2)cc1 | inactive
42 | C[C@@H]1CN([C@H](C)CO)C(=O)Cc2cc(NS(=O)(=O)c3ccc(F)cc3)ccc2O[C@H]1CN(C)Cc1ccc(Oc2ccccc2)cc1 | active
43 | C[C@@H]1CCCCO[C@@H](CN(C)C(=O)Cc2ccccc2)[C@@H](C)CN([C@H](C)CO)C(=O)c2cc(NC(=O)c3ccccc3)ccc2O1 | inactive
44 | Cn1cnc(CCNC(=O)C[C@H]2CC[C@H]3[C@@H](COC[C@H](O)CN3C(=O)Nc3ccc(C(F)(F)F)cc3)O2)c1 | inactive
45 | C[C@@H]1CN([C@@H](C)CO)C(=O)c2cc(NC(=O)NC3CCCCC3)ccc2O[C@H]1CN(C)C(=O)Nc1cccc2ccccc12 | inactive
46 | O=C(Nc1cc(Cl)ccc1Cl)c1cc(Br)ccc1NS(=O)(=O)c1ccc(Cl)c([N+](=O)[O-])c1 | inactive
47 | CCOC(=O)c1c(CN2CCN(c3ccccc3)CC2)n(C2CCCCC2)c2cc(Br)c(O)cc12 | active
48 | CN1CCN(S(C)(=O)=O)CC1 | inactive
